CDC25B-CDK2 inh: human CDC25B-CDK2/CyclinA binding inhibition; HTRF CDC25B-CDK2/CyclinA binding, anti-His/anti-Flag; active compounds read high; z-score (test concentration not listed); P30305+P24941; 94,000 tested, 0.72% active; in the data active means z-score above about 3.2
TAR Tat displ: HIV-1 TAR-Tat binding disruption | HIV-1 TAR RNA, Tat peptide displacement FRET; active compounds read high | z-score (concentration not given with the values) | 100,000 tested, 0.6% active; active means z-score of 3 or more in at least 2 runs
Numbers without * were called inactive; / = not tested or not shown. Sampled rows, rich in hits. Any-hit rate of the full collection: about 0.93%.

SMILES	CDC25B-CDK2 inh	TAR Tat displ
CCn1c[n+](CC(O)COc2ccccc2)c2ccccc21 (stereo unspecified)	-0.35	1.2
O=C(Cn1c(=O)oc2cc(Cl)ccc21)NCCCc1ccco1	/	2.2
CC(C)OC(=O)Cn1c2ccccc2c2nc3ccccc3nc21	-1.4	2.9
CCOC(=O)C1=CS/C(=C2/C(=S)C(C)(C)Nc3cc(C)ccc32)S1	-3.3	1
Cc1cc2nc(NC3=NCN(Cc4ccco4)CN3)nc(C)c2cc1C	14*	0.07
CCN(CC)CCNc1nc(Nc2ccc(C)cc2C)c2cnn(C)c2n1	/	1.1
CC(=O)N1N=C(CSc2nc(C)cc(C)n2)OC1/C(C)=C/c1ccccc1 (stereo unspecified)	/	4.2*
COc1cccc(-c2cc3nc(-c4ccccc4)cc(=O)n3[nH]2)c1	-1.3	/
O=c1c(NCCc2ccc(Cl)cc2)c(-c2ccc(Cl)cc2)c1=O	/	-1.6
O=C(NC(NC(=S)Nc1ccccc1Br)C(Cl)(Cl)Cl)c1ccccc1 (stereo unspecified)	1.2	/
Cc1c(C(=O)O)sc2ncnc(NCCC(C)C)c12	/	10*
CC(C)(C)C1CCc2c(sc3nc(CCC(=O)N4CCC(C(N)=O)CC4)[nH]c(=O)c23)C1 (stereo unspecified)	/	0.16
O=C1CSC2(CCCCC2)N1c1ccc(Br)cc1	-0.88	/
CCOc1ccc2ncc(S(=O)(=O)c3ccc(C)cc3)c(N3CCCC3)c2c1	5.2*	0.15
c1ccc2c(c1)c(N1CCCC1)nn1cnnc21	-0.53	0.22
O=S(=O)(c1ccccc1)N1CCN(Cc2ccc3c(c2)OCO3)CC1	-0.65	1.2
O=C(O)c1ccc2c(c1)C1C=CCC1C(c1ccc(F)cc1)N2 (stereo unspecified)	0.41	10*
Cc1c([N+](=O)[O-])sc2nc[nH]c(=O)c12	-0.33	11*
O=C1C=CC2=C3c4cc(O)c(O)cc4CC3(O)COC2=C1O (stereo unspecified)	/	20*
CCOC(=O)c1[nH]c(C)c(C(=O)Nc2cc(F)ccc2F)c1C	-0.07	/
Cc1ccc(C)n1-c1ccc(Cl)cc1C(=O)O	-2.1	14*
Nc1ccc(O)c(C(=O)O)c1	/	21*
CCc1ccc(C2CC(=O)NC3=C2C(=O)CC(c2cccs2)C3)cc1 (stereo unspecified)	1.6	0.18
COc1ccccc1NC(=O)N1c2ccccc2NC2=C(C(=O)CCC2)C1c1cccs1 (stereo unspecified)	/	2.6
CN1CSC2=C(C#N)C(c3cccc(OCc4ccccc4)c3)CC(=O)N2C1 (stereo unspecified)	3.4*	-1.9
SMILES	CDC25B-CDK2 inh	TAR Tat displ
Cc1cc(C)cc(NC(=O)C(C)CS(=O)(=O)c2ccc3c(c2)NC(=O)C(C)S3)c1 (stereo unspecified)	/	-0.17
Cc1nc2ccccc2c2c1C(=O)N(CC(C)C)C2=O	-0.98	-0.86
N[C@@H](Cc1ccc(O)c(O)c1)C(=O)O	0.41	24*
O=C(c1cccs1)N1CCN(CCN2C(=O)c3cccc4cccc(c34)C2=O)CC1	12*	1.1
Cn1cc(NC(=O)NC2CCCCC2)c2ccccc2c1=O	19*	0.91
Cc1oc2ncnc(N3CCOCC3)c2c1C(=O)N(CC(C)C)CC(C)C	/	0.67
CN(C)c1cc(NCCN2CCCCC2)c2c3c(onc13)-c1ccccc1C2=O	2.6	0.47
COc1ccc(C2=Nc3ccccc3NC(c3ccco3)=N2)cc1	-2.6	-0.68
COC(=O)c1ccc(C2Nc3ccc(OC)cc3C3C=CCC32)cc1 (stereo unspecified)	-0.39	0.02
COC(=O)c1ccc([C@@H]2Nc3ccc(C(=O)O)cc3[C@@H]3C=CC[C@@H]32)cc1	0.2	7.4*
CC1CCN(c2c(NCC3CCC(C(=O)N4CCc5ccccc54)CC3)c(=O)c2=O)CC1 (stereo unspecified)	-2.2	2.6
CCOC(=O)c1sc(NC(=O)C(CC)Sc2nnc3c4ccccc4n(CC)c3n2)nc1C (stereo unspecified)	-1.8	0.92
O=C(CCS(=O)(=O)c1cc(Br)cc2c1N(C(=O)C1CC1)CC2)NCc1ccccc1	-2.5	2.1
Cc1nc2c(C)cccn2c(=O)c1NC(=O)c1ccc(C(C)(C)C)cc1	/	0.58
CCc1nn2c(=O)c(S(=O)(=O)N3CC(=O)N(CCc4ccccc4)C(=O)C3)c(C)nc2s1	-0.34	1.5
COC(=O)CN1C(=O)C(C)(C)c2cc(S(=O)(=O)NC3CCCC3)ccc21	/	-0.03
CN(C)S(=O)(=O)Oc1ccc(-c2noc(-c3ccc(Oc4cc(Cl)cc(Cl)c4)o3)n2)cc1	0.3	/
O=C(NCc1ccco1)C1c2ccccc2C(=O)N(C2CCCC2)C1c1cccs1 (stereo unspecified)	/	-0.12
O=S(=O)(Nc1ccc(Oc2ccc(F)cc2)cc1)c1ccc(Cl)cc1	12*	/
C=CCOc1c(Cl)cc(CNc2ccc3[nH]c(=O)[nH]c3c2)cc1OC	-0.61	1.6
COc1ccc(C2CC(=O)N3CN(c4ccc(Br)cc4)CSC3=C2C#N)cc1OC (stereo unspecified)	5.6*	-0.65
CN1CCN(c2cc(Nc3ccc4c(c3)OCCO4)c3c4c(onc24)-c2ccccc2C3=O)CC1	11*	-7
Cc1c(-c2nc(-c3ccc4c(c3)OCO4)no2)nnn1-c1ccccc1Br	/	-0.62
O=C(CCc1nc2sc3c(c2c(=O)[nH]1)CCCCC3)NC1CCCCC1	/	-0.45
CC(C)Cn1cc(NC(=O)NC2CCCCC2)c2ccccc2c1=O	/	2.4
SMILES	CDC25B-CDK2 inh	TAR Tat displ
COCCNc1cc(N2CCN(C(=O)c3ccco3)CC2)c2noc3c2c1C(=O)c1ccccc1-3	0.55	2.8
Cc1ccc(C)n1-c1ccc(O)c(C(=O)O)c1	-0.09	33*
CC1CCCCC1NC(=O)C1(C)Cn2c(cc3occc32)C(=O)N1CCN(C)C1CCCCC1 (stereo unspecified)	/	2.3
COc1cccc(C2CC(=O)N3CN(c4ccc(Br)cc4)CSC3=C2C#N)c1OC (stereo unspecified)	5.9*	-3.1
Cc1ccc(C)c(Cn2c(C)nc3ccccc32)c1	-0.41	-0.4
COc1ccccc1C1CC(=O)N2CN(C3CCCCC3)CSC2=C1C#N (stereo unspecified)	2.5	-0.27
Cc1nc2sccn2c(=O)c1S(=O)(=O)Nc1ccc(Br)cc1	-1.6	0.86
Cc1nnc2c(NCc3ccco3)nc3ccc(C(=O)c4ccccc4)cc3n12	/	-0.24
O=C(c1cccc(NC2=NC3CS(=O)(=O)CC3S2)c1)N(Cc1ccccc1)Cc1ccccc1 (stereo unspecified)	-1.5	/
COc1cccc(C2CC(=O)N3CN(C4CCCCC4)CSC3=C2C#N)c1 (stereo unspecified)	5.3*	-0.12
COc1ccc(CNc2cc(C)nc3c(-c4ccc(OC)c(OC)c4)c(C)nn23)cc1	-2.5	0.44
COc1cc(OC)c(NC(=O)C(C)Sc2nnc(-c3ccoc3C)o2)cc1Cl (stereo unspecified)	-0.34	1.7
Cc1c(C(=O)O)sc2ncnc(Nc3ccccc3F)c12	/	21*
Nc1ccc(O)c2c1C(=O)c1c(N)ccc(O)c1C2=O	-2.6	/
Nc1ccc(N2CCn3c(nc4ccccc43)C2)cc1	13*	-1.7
OC(CN1CCC2(CC1)OCCO2)c1ccc2cc[nH]c2c1 (stereo unspecified)	-2.5	/
CCN(Cc1cc(=O)n2c(C)csc2n1)c1ccccc1	/	5.1*
O=C(Nc1ccc(Br)cc1)c1cccc(-n2cnnc2)n1	/	0.73
CCN1C(=O)c2cccc3c(S(=O)(=O)NC(Cc4ccccc4)C(=O)O)ccc1c23 (stereo unspecified)	-0.79	1.1
Cn1c(=O)c2c(-c3ccccc3Br)n(-c3ccccc3N)cc2n(C)c1=O	0.87	2.5
Cc1cc2n(n1)CCC(=O)N2C(C)C(=O)NCc1ccco1 (stereo unspecified)	/	-0.32
O=C(Cn1nc2c(cc1=O)CCCC2)Nc1ccc(Cl)cc1	/	1.3
O=C(c1cc(C2CC2)on1)N1CCCC1c1ccc(Cl)cc1 (stereo unspecified)	-1.7	1.2
Cc1ccc(S(=O)(=O)[C@H]2CS(=O)(=O)C[C@@H]2NCc2ccccc2)cc1	0.36	-0.98
COc1cccc(NC2c3ncccc3C(=O)N2Cc2ccco2)c1 (stereo unspecified)	/	1
O=C(O)c1cc(Nc2nc(-c3cccnc3)cs2)ccc1O	-5.7	4.4*
CCN1C(=O)c2cccc3c(NC(=O)c4ccc(Cl)s4)ccc1c23	16*	/
COc1ccc(C2c3sc(=O)[nH]c3SC3C(=O)N(c4ccc(Cl)cc4)C(=O)C32)cc1 (stereo unspecified)	-0.78	/
Cc1ccc(N2C(=O)c3ccccc3C2Nc2cccnc2)nc1 (stereo unspecified)	12*	-0.5

Bioassay records deposited in PubChem by Center for Chemical Genomics, University of Michigan.
